In PubChem BioAssay (NCATS):
Records with an inconclusive call do not appear. The source made the active and inactive calls. Calls follow the shape of the dose curve; as a rule, active = well fitted curve in the direction sought with a large enough effect; inconclusive = small, poorly fitted or top-dose-only effect, or another doubt; inactive = no such curve, though single readings can be large; an effect the other way counts as inactive or inconclusive.

Legend:
[1] = biological target: Ubiquitin carboxyl-terminal hydrolase 1 (Homo sapiens) (UniProt O94782); assay: Inhibitors of USP1/UAF1: Pilot qHTS (AID 504865);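 also: rhodamine fluorescence freed from ubiquitin-rhodamine substrate followed over time; top concentration of the series differs between compounds; % is scaled to controls: 0 for no effect and ±100 for the full control effect; nearly all actives have a fitted effect of over 35% in size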
Chain of Ubiquitin carboxyl-terminal hydrolase 1 (Homo sapiens) (O94782 whole entry, looked up): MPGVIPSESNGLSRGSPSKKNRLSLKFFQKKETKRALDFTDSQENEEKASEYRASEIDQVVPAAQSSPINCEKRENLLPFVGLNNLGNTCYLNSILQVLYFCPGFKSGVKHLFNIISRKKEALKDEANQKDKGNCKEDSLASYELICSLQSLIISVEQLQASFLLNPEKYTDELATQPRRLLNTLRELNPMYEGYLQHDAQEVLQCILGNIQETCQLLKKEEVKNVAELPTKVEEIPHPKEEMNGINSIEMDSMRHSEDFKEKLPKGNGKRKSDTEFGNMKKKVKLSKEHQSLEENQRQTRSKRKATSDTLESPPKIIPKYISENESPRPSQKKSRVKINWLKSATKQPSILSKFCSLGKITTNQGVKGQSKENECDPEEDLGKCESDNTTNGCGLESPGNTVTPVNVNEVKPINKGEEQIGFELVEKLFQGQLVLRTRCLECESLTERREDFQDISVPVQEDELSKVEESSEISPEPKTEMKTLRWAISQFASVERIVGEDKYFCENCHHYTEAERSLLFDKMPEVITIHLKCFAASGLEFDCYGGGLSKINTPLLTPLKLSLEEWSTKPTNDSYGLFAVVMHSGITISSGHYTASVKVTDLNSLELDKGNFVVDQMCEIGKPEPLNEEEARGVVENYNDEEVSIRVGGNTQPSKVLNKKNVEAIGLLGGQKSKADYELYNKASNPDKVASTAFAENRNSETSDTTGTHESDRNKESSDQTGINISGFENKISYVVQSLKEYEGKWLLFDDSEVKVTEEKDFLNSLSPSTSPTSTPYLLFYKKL
Method in brief: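 USP1/UAF1 complex (1nM) preincubated with compound 15 min at room temperature, then Ub-Rho substrate (150nM final) added. Fluorescence read kinetically at 480/540 nm, 6 reads every 60 seconds. Buffer: 50mM HEPES pH 7.8, 0.5mM EDTA, 0.1 mg/ml BSA, 1mM TCEP, 0.01% Tween-20.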

[2] = S16 Schwann cell viability assay (CellTiter-Glo assay) (AID 624031);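 also: native untransfected S16 rat Schwann cells; cellular ATP luminescence as a viability measure; plate controls were DMSO-treated cells for no effect and cell-free wells for full effect; nearly all actives have a fitted effect of over 70% in size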
Method in brief: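 Parental S16 cells, 24 h compound, 37 °C. ATP-luminescence viability; DMSO = 0% activity, empty wells as reference; curves classified by fit quality and efficacy.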

[3] = S16 Schwann cell PMP22 intronic element firefly luciferase assay (AID 624032);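 also: plate controls were DMSO for no effect and PTC124 positive control mean for full effect; nearly all actives have a fitted effect of over 30% in size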
Method in brief: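 Rat S16 Schwann cells stably carrying firefly luciferase driven by a PMP22 intronic element, in 10% FBS, treated 24 h at 37 C. ONE-Glo luminescence normalized to PTC124 control and DMSO (0%); curves classed by r2, magnitude and activity.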

[4] = qHTS profiling for inhibitors of Plasmodium falciparum proliferation (AID 504749);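 also: 0% = DMSO vehicle and full inhibition = artemisinin control; nearly all actives have a fitted effect of over 60% in size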; details: P. falciparum in erythrocytes, SYBR Green DNA, 72 h, at 28.7 µM (top of the series)
Method in brief: (§1)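 SYBR Green fluorescence (ex 485 nm, em 535 nm) reports parasite DNA after 72 h compound exposure of infected red cells at 0.3% parasitemia, 2.5% hematocrit; signal normalized to 0.29 uM artemisinin and vehicle wells.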

3D7 = assay: as above; details: P. falciparum in erythrocytes, SYBR Green DNA, 72 h; series mostly up to 28.7 µM
Method in brief: as §1

7G8 = assay: as above; details: P. falciparum in erythrocytes, SYBR Green DNA, 72 h; series mostly up to 28.7 µM
Method in brief: as §1

AA1029 = assay: as above; details: P. falciparum in erythrocytes, SYBR Green DNA, 72 h; series mostly up to 28.7 µM
Method in brief: as §1

AS120 = assay: as above; details: P. falciparum in erythrocytes, SYBR Green DNA, 72 h; series mostly up to 28.7 µM
Method in brief: as §1

ATS189 = assay: as above; details: P. falciparum in erythrocytes, SYBR Green DNA, 72 h; series mostly up to 28.7 µM
Method in brief: as §1

ATS95 = assay: as above; details: P. falciparum in erythrocytes, SYBR Green DNA, 72 h; series mostly up to 28.7 µM
Method in brief: as §1

C2A = assay: as above; details: P. falciparum in erythrocytes, SYBR Green DNA, 72 h; series mostly up to 28.7 µM
Method in brief: as §1

CP185 = assay: as above; details: P. falciparum in erythrocytes, SYBR Green DNA, 72 h; series mostly up to 28.7 µM
Method in brief: as §1

CP191 = assay: as above; details: P. falciparum in erythrocytes, SYBR Green DNA, 72 h; series mostly up to 28.7 µM
Method in brief: as §1

CP192 = assay: as above; details: P. falciparum in erythrocytes, SYBR Green DNA, 72 h; series mostly up to 28.7 µM
Method in brief: as §1

CP194 = assay: as above; details: P. falciparum in erythrocytes, SYBR Green DNA, 72 h; series mostly up to 28.7 µM
Method in brief: as §1

CP201 = assay: as above; details: P. falciparum in erythrocytes, SYBR Green DNA, 72 h; series mostly up to 28.7 µM
Method in brief: as §1

CP203 = assay: as above; details: P. falciparum in erythrocytes, SYBR Green DNA, 72 h; series mostly up to 28.7 µM
Method in brief: as §1

CP211 = assay: as above; details: P. falciparum in erythrocytes, SYBR Green DNA, 72 h; series mostly up to 28.7 µM
Method in brief: as §1

CP215 = assay: as above; details: P. falciparum in erythrocytes, SYBR Green DNA, 72 h; series mostly up to 28.7 µM
Method in brief: as §1

CP217 = assay: as above; details: P. falciparum in erythrocytes, SYBR Green DNA, 72 h; series mostly up to 28.7 µM
Method in brief: as §1

CP237 = assay: as above; details: P. falciparum in erythrocytes, SYBR Green DNA, 72 h; series mostly up to 28.7 µM
Method in brief: as §1

CP238 = assay: as above; details: P. falciparum in erythrocytes, SYBR Green DNA, 72 h; series mostly up to 28.7 µM
Method in brief: as §1

CP247 = assay: as above; details: P. falciparum in erythrocytes, SYBR Green DNA, 72 h; series mostly up to 28.7 µM
Method in brief: as §1

CP250 = assay: as above; details: P. falciparum in erythrocytes, SYBR Green DNA, 72 h; series mostly up to 28.7 µM
Method in brief: as §1

CP252 = assay: as above; details: P. falciparum in erythrocytes, SYBR Green DNA, 72 h; series mostly up to 28.7 µM
Method in brief: as §1

CP256 = assay: as above; details: P. falciparum in erythrocytes, SYBR Green DNA, 72 h; series mostly up to 28.7 µM
Method in brief: as §1

CP260 = assay: as above; details: P. falciparum in erythrocytes, SYBR Green DNA, 72 h; series mostly up to 28.7 µM
Method in brief: as §1

CP262 = assay: as above; details: P. falciparum in erythrocytes, SYBR Green DNA, 72 h; series mostly up to 28.7 µM
Method in brief: as §1

CP265 = assay: as above; details: P. falciparum in erythrocytes, SYBR Green DNA, 72 h; series mostly up to 28.7 µM
Method in brief: as §1

CP266 = assay: as above; details: P. falciparum in erythrocytes, SYBR Green DNA, 72 h; series mostly up to 28.7 µM
Method in brief: as §1

CP268 = assay: as above; details: P. falciparum in erythrocytes, SYBR Green DNA, 72 h; series mostly up to 28.7 µM
Method in brief: as §1

CP269 = assay: as above; details: P. falciparum in erythrocytes, SYBR Green DNA, 72 h; series mostly up to 28.7 µM
Method in brief: as §1

CP286 = assay: as above; details: P. falciparum in erythrocytes, SYBR Green DNA, 72 h; series mostly up to 28.7 µM
Method in brief: as §1

CP291 = assay: as above; details: P. falciparum in erythrocytes, SYBR Green DNA, 72 h; series mostly up to 28.7 µM
Method in brief: as §1

CP297 = assay: as above; details: P. falciparum in erythrocytes, SYBR Green DNA, 72 h; series mostly up to 28.7 µM
Method in brief: as §1

CP305 = assay: as above; details: P. falciparum in erythrocytes, SYBR Green DNA, 72 h; series mostly up to 28.7 µM
Method in brief: as §1

CP315 = assay: as above; details: P. falciparum in erythrocytes, SYBR Green DNA, 72 h; series mostly up to 28.7 µM
Method in brief: as §1

CP325 = assay: as above; details: P. falciparum in erythrocytes, SYBR Green DNA, 72 h; series mostly up to 28.7 µM
Method in brief: as §1

CP329 = assay: as above; details: P. falciparum in erythrocytes, SYBR Green DNA, 72 h; series mostly up to 28.7 µM
Method in brief: as §1

CP335 = assay: as above; details: P. falciparum in erythrocytes, SYBR Green DNA, 72 h; series mostly up to 28.7 µM
Method in brief: as §1

DIV14 = assay: as above; details: P. falciparum in erythrocytes, SYBR Green DNA, 72 h; series mostly up to 28.7 µM
Method in brief: as §1

DIV17 = assay: as above; details: P. falciparum in erythrocytes, SYBR Green DNA, 72 h; series mostly up to 28.7 µM
Method in brief: as §1

DIV30 = assay: as above; details: P. falciparum in erythrocytes, SYBR Green DNA, 72 h; series mostly up to 28.7 µM
Method in brief: as §1

Dd2 = assay: as above; details: P. falciparum in erythrocytes, SYBR Green DNA, 72 h; series mostly up to 28.7 µM
Method in brief: as §1

ECU = assay: as above; details: P. falciparum in erythrocytes, SYBR Green DNA, 72 h; series mostly up to 28.7 µM
Method in brief: as §1

FAB9 = assay: as above; details: P. falciparum in erythrocytes, SYBR Green DNA, 72 h; series mostly up to 28.7 µM
Method in brief: as §1

GB4 = assay: as above; details: P. falciparum in erythrocytes, SYBR Green DNA, 72 h; series mostly up to 28.7 µM
Method in brief: as §1

HB3 = assay: as above; details: P. falciparum in erythrocytes, SYBR Green DNA, 72 h; series mostly up to 28.7 µM
Method in brief: as §1

ICS = assay: as above; details: P. falciparum in erythrocytes, SYBR Green DNA, 72 h; series mostly up to 28.7 µM
Method in brief: as §1

JCK = assay: as above; details: P. falciparum in erythrocytes, SYBR Green DNA, 72 h; series mostly up to 28.7 µM
Method in brief: as §1

N140 = assay: as above; details: P. falciparum in erythrocytes, SYBR Green DNA, 72 h; series mostly up to 28.7 µM
Method in brief: as §1

P93_24 = assay: as above; details: P. falciparum in erythrocytes, SYBR Green DNA, 72 h; series mostly up to 28.7 µM
Method in brief: as §1

P94_40 = assay: as above; details: P. falciparum in erythrocytes, SYBR Green DNA, 72 h; series mostly up to 28.7 µM
Method in brief: as §1

PAD = assay: as above; details: P. falciparum in erythrocytes, SYBR Green DNA, 72 h; series mostly up to 28.7 µM
Method in brief: as §1

PC15 = assay: as above; details: P. falciparum in erythrocytes, SYBR Green DNA, 72 h; series mostly up to 28.7 µM
Method in brief: as §1

PC26 = assay: as above; details: P. falciparum in erythrocytes, SYBR Green DNA, 72 h; series mostly up to 28.7 µM
Method in brief: as §1

PC49 = assay: as above; details: P. falciparum in erythrocytes, SYBR Green DNA, 72 h; series mostly up to 28.7 µM
Method in brief: as §1

SC27B = assay: as above; details: P. falciparum in erythrocytes, SYBR Green DNA, 72 h; series mostly up to 28.7 µM
Method in brief: as §1

TAB109 = assay: as above; details: P. falciparum in erythrocytes, SYBR Green DNA, 72 h; series mostly up to 28.7 µM
Method in brief: as §1

CC(N)C(=O)NCC(=O)NC1CSSCC(C(=O)O)NC(=O)C(CO)NC(=O)C(C(C)O)NC(=O)C(Cc2ccccc2)NC(=O)C(C(C)O)NC(=O)C(CCCCN)NC(=O)C(Cc2c[nH]c3ccccc23)NC(=O)C(Cc2ccccc2)NC(=O)C(Cc2ccccc2)NC(=O)C(CC(N)=O)NC(=O)C(CCCCN)NC1=O (stereo not given)
inactive: Potency [1] | Potency [2] | Potency [3] | activity, negative = inhibition ([4]; parasite line A) 12% | activity, negative = inhibition ([4]; parasite line B) 4.8% | Potency (3D7) | Potency (7G8) | Potency (AA1029) | Potency (AS120) | Potency (ATS189) | Potency (ATS95) | Potency (C2A) | Potency (CP185) | Potency (CP191) | Potency (CP192) | Potency (CP194) | Potency (CP201) | Potency (CP203) | Potency (CP211) | Potency (CP215) | Potency (CP217) | Potency (CP237) | Potency (CP238) | Potency (CP247) | Potency (CP250) | Potency (CP252) | Potency (CP256) | Potency (CP260) | Potency (CP262) | Potency (CP265) | Potency (CP266) | Potency (CP268) | Potency (CP269) | Potency (CP286) | Potency (CP291) | Potency (CP297) | Potency (CP305) | Potency (CP315) | Potency (CP325) | Potency (CP329) | Potency (CP335) | Potency (DIV14) | Potency (DIV17) | Potency (DIV30) | Potency (Dd2) | Potency (ECU) | Potency (FAB9) | Potency (GB4) | Potency (HB3) | Potency (ICS) | Potency (JCK) | Potency (N140) | Potency (P93_24) | Potency (P94_40) | Potency (PAD) | Potency (PC15) | Potency (PC26) | Potency (PC49) | Potency (SC27B) | Potency (TAB109)
